Screening data deposited in PubChem BioAssay by Broad Institute.
This excerpt belongs to a sample that is enriched for hits.
PRC2 inh – EZH2/PRC2 methyltransferase inhibitors, primary screen, biochemical, DELFIA time-resolved fluorescence, single point | Histone-lysine N-methyltransferase EZH2 (Homo sapiens), Q15910 | PRC2 H3K27 methylation, DELFIA TRF, 1 h | inhibition, % at 12.5 µM | 57,000 compounds, 0.35% hits;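 active = mean inhibition of replicates at least 50% and every single replicate also reaching 50%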;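 also: dimethyl H3K27 on biotinylated H3 21-44 peptide detected by antibody; plate controls were median neutral control wells for no effect and median positive control wells for full effect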
Target sequence (Q15910 whole entry, looked up): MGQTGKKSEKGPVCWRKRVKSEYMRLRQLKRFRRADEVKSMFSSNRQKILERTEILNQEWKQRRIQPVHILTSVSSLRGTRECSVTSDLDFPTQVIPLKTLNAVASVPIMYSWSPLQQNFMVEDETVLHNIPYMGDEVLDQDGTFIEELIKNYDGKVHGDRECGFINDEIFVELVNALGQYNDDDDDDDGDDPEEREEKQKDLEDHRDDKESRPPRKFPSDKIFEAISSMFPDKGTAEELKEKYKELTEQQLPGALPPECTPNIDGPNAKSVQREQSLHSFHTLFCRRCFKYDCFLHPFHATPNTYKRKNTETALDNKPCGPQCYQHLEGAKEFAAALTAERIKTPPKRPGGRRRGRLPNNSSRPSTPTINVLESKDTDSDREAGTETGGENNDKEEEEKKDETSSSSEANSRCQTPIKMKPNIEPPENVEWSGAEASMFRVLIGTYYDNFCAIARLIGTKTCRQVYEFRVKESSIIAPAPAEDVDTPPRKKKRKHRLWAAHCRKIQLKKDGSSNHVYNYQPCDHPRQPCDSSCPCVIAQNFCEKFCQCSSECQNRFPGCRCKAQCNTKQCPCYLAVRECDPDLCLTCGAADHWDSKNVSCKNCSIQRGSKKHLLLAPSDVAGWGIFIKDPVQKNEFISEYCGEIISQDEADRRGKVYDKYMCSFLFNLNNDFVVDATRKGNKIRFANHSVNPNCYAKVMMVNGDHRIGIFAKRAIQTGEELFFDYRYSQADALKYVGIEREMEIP
Starred values were filed as active, the others as inactive.

SMILES	PRC2 inh
C[C@H]1CN([C@@H](C)CO)C(=O)CCCn2cc(nn2)CO[C@@H]1CN(C)C(=O)Oc1ccc2ccccc2c1	4
COc1ccc2[nH]c3c(c2c1)CCN=C3C	-33
C/C=C(/C)C(=O)O[C@H]1C(C)=C2[C@H]([C@@H]1OC(=O)CCCCCCC)[C@@](C)(OC(C)=O)C[C@H](OC(=O)CCC)[C@@]1(O)[C@H]2OC(=O)[C@@]1(C)O	35
O=c1ccc2cc(OC3O[C@H](CO)[C@@H](O)[C@H](O)[C@H]3O)c(O)cc2o1 (some centres undefined)	18
N#CC(O[C@@H]1O[C@H](CO)[C@@H](O)[C@H](O)[C@H]1O)c1ccccc1 (some centres undefined)	97*
COc1ccn(C)c(=O)c1C#N	22
COC(=O)C12CC3CC(C(C)O)C1N(CCc1c2[nH]c2ccc(OC)cc12)C3 (centres undefined)	11
CCCCC/C=C\C/C=C\C/C=C\C/C=C\CCCC(=O)NCC(=O)O	3
CCCCC/C=C/C/C=C/C/C=C/C/C=C/CCCC(=O)NCCCC(=O)O	81*
CCCCC/C=C\C/C=C\C/C=C\C/C=C\CCCC(=O)NCCO	16
COC1=CC(=O)O[C@@H](/C=C/c2ccccc2)C1	2
c1cncc(C2=NCCC2)c1	-1
Cc1ccnc(NC(c2ccccc2[N+](=O)[O-])c2ccc3ccc(C)nc3c2O)c1 (centres undefined)	-15
CC(CCc1ccc(O)cc1)O[C@@H]1O[C@H](CO[C@H]2OC[C@](O)(CO)[C@H]2O)[C@@H](O)[C@H](O)[C@H]1O (some centres undefined)	94*
CNc1ccc2oc(C[C@H]3O[C@@]4(CC[C@H]3C)O[C@H]([C@H](C)C(=O)c3ccc[nH]3)[C@H](C)C[C@H]4C)nc2c1C(=O)O	2
